# According to the supplement of paper PMC3334620:
# The full ranking holds about 33,000 sequences; the median of “E-score (-0.5 to 0.5)” is about -0.017, and the highest 2% start at about 0.3. This excerpt belongs to a sample that is enriched for the highest values.
# Target: T1, Sut1 (UniProt P53032)
# T1 sequence: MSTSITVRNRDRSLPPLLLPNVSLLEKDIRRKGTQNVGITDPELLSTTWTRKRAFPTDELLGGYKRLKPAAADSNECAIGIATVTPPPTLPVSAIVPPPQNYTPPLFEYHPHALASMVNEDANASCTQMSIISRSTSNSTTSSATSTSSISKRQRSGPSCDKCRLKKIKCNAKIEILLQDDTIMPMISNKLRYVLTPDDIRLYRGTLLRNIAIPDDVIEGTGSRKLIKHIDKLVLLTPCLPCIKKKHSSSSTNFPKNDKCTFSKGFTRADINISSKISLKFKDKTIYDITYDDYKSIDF
# Experiment: PBM E-score (8-mer binding enrichment) (E-score (-0.5 to 0.5)); higher = stronger / more preferred TF binding
# Settings: protein concentration: 200 nM; construct: GST-full length
# How it was run: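 E-scores (a modified Wilcoxon-Mann-Whitney statistic) were assigned by the Universal PBM Analysis Suite to every ungapped eight-base word pooled with its reverse complement. The input came from universal all-10-mer Agilent arrays made double-stranded by primer extension and probed with GST-tagged yeast transcription factors at about 100-200 nM. Fluorescent anti-GST detected bound protein, and masliner normalised the scans.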
row,Sequence,PBM E-score
1,AGAGTCCC,-0.0834
2,CGGACTCC,0.475
3,AGACTCAA,-0.0327
4,CCTCGGGC,-0.209
5,AGTACGGA,0.374
6,AGTACGGC,-0.0481
7,AAAATGAC,0.157
8,TTATATAA,0.358
9,AGTAATTG,0.0745
10,AAAGATTA,0.306
11,AAGCCCTC,-0.213
12,CTCCGTCC,0.307
13,AGGACTCC,0.129
14,ATGGTCGG,0.0544
15,CTCTCGGA,0.32
16,GACAACGC,-0.0716
17,CACTCCAC,-0.0759
18,CTACTATA,0.281
19,CGTTCACA,0.0405
20,TCATACAA,0.304
21,GTTTCCAA,0.0451
22,AGTCCATG,-0.00201
23,GTCCGCAC,0.247
24,AGAGCGGC,-0.125
25,AATCGGCA,0.107

row,Sequence,PBM E-score
1,ACTCCTGC,0.0597
2,AACTATAA,0.204
3,AAAACTGA,0.12
4,TAACGGAA,0.309
5,GCGATCCA,-0.121
6,CAGTCCGG,0.353
7,ATATTATG,0.362
8,ATTACTCG,0.0802
9,CTCGGAAG,0.174
10,CGATTCCA,0.0585
11,AGGTCTAT,-0.0267
12,AAGGAGTA,0.0607
13,GGCCGACA,-0.0715
14,AATTGAAT,0.314
15,TGAGTTAA,-0.00085
16,CAGGCCTG,0.0399
17,AAGTTCTA,0.0927
18,ATTTCCGG,0.325
19,ACTTCCGA,0.245
20,ACCTCTAG,-0.0682
21,ATTTTATC,0.321
22,CTGAACAC,-0.0309
23,GATTGAAC,0.00278
24,CACCGTTA,0.0406
25,GGAAATTA,0.286

row,Sequence,PBM E-score
1,AAAGTATA,0.214
2,AAATTTTA,0.125
3,CGCCGGGC,0.00809
4,AAACCCCC,-0.346
5,AAAACTCC,0.356
6,AGTATCGG,0.176
7,GCTATCAA,0.119
8,GCCCGGAC,0.328
9,AACTCACT,-0.151
10,AGTTTAAA,0.335
11,ATCCGACC,0.00218
12,CTATAAAA,0.183
13,ATGACTGC,0.00267
14,CTATATAG,0.0328
15,GGGAGTAA,0.0687
16,AGCGGTAT,0.0737
17,ATCAATTA,0.31
18,AGGATGCG,-0.116
19,CGGCGGTA,0.14
20,CAGGTGAC,-0.157
21,CGGATAAC,0.264
22,TAACAGGA,0.0331
23,TCACCGAA,0.155
24,AGGATCGG,-0.00265
25,CCCGGAAA,0.234

row,Sequence,PBM E-score
1,GTAGCAGA,0.0197
2,GGTATGAA,0.114
3,ACCACTCT,-0.157
4,ATCGGAAT,0.352
5,CCTATAAA,-0.0583
6,CCTCGACA,-0.288
7,CGTGAAGA,-0.026
8,GGGCGAAA,0.0444
9,CTCGCCTA,-0.0978
10,CATAGGGG,-0.348
11,ATTTTCGG,0.345
12,AGGAAAGA,0.0593
13,CTTCCGTA,0.181
14,CATTGATA,0.139
15,GGGAGATA,-0.144
16,ACTCCGGG,0.491
17,CCCTTCAA,-0.068
18,AGGTCTAA,-0.0642
19,AAATAAAG,0.224
20,AGCCCGGG,0.0766
21,CATAACAC,0.0299
22,GTTATAAC,-0.0927
23,CACCGAAG,0.157
24,ACAAGTCA,-0.118
25,AAAAGATG,0.0556

row,Sequence,PBM E-score
1,GTTTTAAA,0.296
2,GACAACGA,0.104
3,AATTCCAA,0.21
4,ACCTCTCG,-0.047
5,AAACAAAA,0.197
6,ACAATCGG,0.259
7,AACGCTGT,-0.0573
8,CGGAGCAA,0.311
9,CCGAAAAG,0.178
10,AAGAAAAG,0.116
11,GATCGGGC,-0.0436
12,GGCTGACC,-0.205
13,GTCCGCGA,0.347
14,TAGTCGCA,-0.0489
15,ACTGTCAA,-0.099
16,GGACATCA,0.3
17,AAATATAC,0.217
18,GGCTGTAC,-0.0774
19,CGTCCGGC,-0.0125
20,CCAGTAGA,-0.112
21,ATTTATCG,0.191
22,CTAACGGC,0.0477
23,ATCCGTCC,-0.0115
24,CTAATATA,0.225
25,CTTCCGGC,0.0877

row,Sequence,PBM E-score
1,CAACCTAC,0.0861
2,TATATAAA,0.248
3,ATCCGTCA,0.0376
4,CCTGCTAC,-0.0632
5,CTGATTTC,0.0415
6,CGTTATAA,0.135
7,ATAATATA,0.301
8,GAACCGGC,-0.0738
9,CATACGGG,-0.186
10,TTAGCCAA,-0.0233
11,AAAAACAA,0.316
12,GAAAGAAA,0.294
13,TAAATAAA,0.247
14,CCCCGGTA,0.0227
15,GGCGTCGA,-0.167
16,TTGATAAA,0.328
17,AATCCGGC,-0.0834
18,CACGGAGA,0.355
19,AATGTCCG,0.447
20,GCGGAAAA,0.174
21,TCGAACAA,0.102
22,ACCTTGAC,-0.143
23,CTCACAGC,-0.051
24,CCAGTCCG,0.222
25,AACACTAT,0.266

row,Sequence,PBM E-score
1,AATTCCGG,0.337
2,CTATATAC,0.287
3,GTCCGAAC,0.397
4,ACTAGGCC,-0.243
5,ATTGAAAT,0.311
6,AAATCGGA,0.397
7,AGGACCTA,-0.0435
8,GATTCGGC,0.0544
9,CATACTCA,-0.0521
10,AATCCGAT,0.195
11,ACCGGAGC,0.353
12,ACCCGGAC,0.323
13,ATACAAAA,0.288
14,AGCTCCAC,-0.0851
15,CAATCTCA,-0.0455
16,AACCGGCC,-0.0986
17,ACTCGGCG,0.0415
18,ACGAGTGA,-0.115
19,CCATCAGA,-0.213
20,AATAATGT,0.235
21,GAAATCCC,-0.0066
22,CAATTCCG,0.305
